What all share (conditions): mRNA level, 48 h; actives raise or lower the signal
Read-out in experiment [1]: Cytochrome P450 4A22 (Homo sapiens) (UniProt Q5TCH4)
Put plainly: LTEA_HepaRG_CYP4A22: Life Technologies and Expression Analysis (LTEA) Assay for Cytochrome P450 4A22 (CYP4A22) using HepaRG (AID 2283495). An outline of the steps: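 Concentration-response (8 points, max 100 uM, 0.5% DMSO) in human HepaRG liver cells after 48 h exposure. CYP4A22 mRNA by TaqMan qRT-PCR with housekeeping-gene normalization.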

Read-out in experiment [2]: Cytochrome P450 7A1 (Homo sapiens) (UniProt P22680)
The experiment is described as follows: LTEA_HepaRG_CYP7A1: Life Technologies and Expression Analysis (LTEA) Assay for Cytochrome P450 7A1 (CYP7A1) using HepaRG (AID 2283496). An outline of the steps:
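Using 0.5% DMSO as vehicle and baseline, chemicals were tested in duplicate over an 8-point range from 100 uM on HepaRG cells for 48 h; qRT-PCR signals were normalised to ACTB, GAPDH and POLR2A.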

Read-out in experiment [3]: Glutathione S-Transferase (GSTA2), GSTA2 (gene 2939)
Put plainly: LTEA_HepaRG_GSTA2: Life Technologies and Expression Analysis (LTEA) Assay for Glutathione S-Transferase (GSTA2) using HepaRG (AID 2283497). The method in brief:
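GSTA2 transcript levels came from Fluidigm TaqMan qRT-PCR normalized to three housekeeping genes, fitted in both directions against DMSO. HepaRG cultures received chemicals for 48 h in serum-free induction medium (0.5% DMSO), 8 half-log concentrations up to 100 uM, duplicate.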

Read-out in experiment [4]: Glutamate-cysteine ligase catalytic (GCLC), GCLC (gene 2729)
Put plainly: LTEA_HepaRG_GCLC: Life Technologies and Expression Analysis (LTEA) Assay for Glutamate-cysteine ligase catalytic (GCLC) using HepaRG (AID 2283498). An outline of the steps:
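Expression by TaqMan qRT-PCR, normalized to three housekeeping genes (ACTB, GAPDH, POLR2A), with up- or down-regulation fitted against DMSO. HepaRG cells dosed in duplicate for 48 h with 8 half-log concentrations up to 100 uM, vehicle 0.5% DMSO.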

Read-out in experiment [5]: Glutamate-cysteine ligase regulatory (GCLM), GCLM (gene 2730)
Put plainly: LTEA_HepaRG_GCLM: Life Technologies and Expression Analysis (LTEA) Assay for Glutamate-cysteine ligase regulatory (GCLM) using HepaRG (AID 2283500). An outline of the steps: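 In this multiplexed HepaRG gene-expression assay, GCLM mRNA change after 48 h treatment (8 concentrations, max 100 uM) was scored against DMSO by bidirectional curve fitting.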

Read-out in experiment [6]: Heat shock 70 kDa protein 1 (HSPA1A), gene 3303
Put plainly: LTEA_HepaRG_HSPA1A: Life Technologies and Expression Analysis (LTEA) Assay for Heat shock 70 kDa protein 1 (HSPA1A) using HepaRG (AID 2283502). The method in brief: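 An oxidative-stress marker readout: HepaRG cells treated 48 h in duplicate with an eight-point series (highest 100 uM) had HSPA1A mRNA quantified by TaqMan qRT-PCR. Activity was fitted in both directions using 0.5% DMSO as baseline.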

Read-out in experiment [7]: Hypoxia-inducible factor 1-alpha (Homo sapiens) (UniProt Q16665)
The experiment is described as follows: LTEA_HepaRG_HIF1A: Life Technologies and Expression Analysis (LTEA) Assay for Hypoxia-inducible factor 1 (HIF1A) Trancription factor using HepaRG (AID 2283503).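 Note: HIF1A transcript by TaqMan qRT-PCR normalized to ACTB GAPDH and POLR2A.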 The method in brief: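 Gain- or loss-of-signal HIF1A mRNA changes are fitted against a DMSO baseline. HepaRG cultures receive eight concentrations, highest 100 uM, for 48 h in serum-free induction medium with 0.5% DMSO.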

Read-out in experiment [8]: 3-Hydroxy-3-Methylglutaryl-CoA Synthase 2 (HMGCS2), HMGCS2 (gene 3158)
Put plainly: LTEA_HepaRG_HMGCS2: Life Technologies and Expression Analysis (LTEA) Assay for 3-Hydroxy-3-Methylglutaryl-CoA Synthase 2 (HMGCS2) using HepaRG (AID 2283504). The method in brief:
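This steatosis marker was read as HMGCS2 mRNA change in HepaRG cells treated 48 h with up to 100 uM chemical. Normalisation used housekeeping genes; activity in either direction was fitted relative to 0.5% DMSO vehicle.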

Read-out in experiment [9]: Insulin Like Growth Factor 1 (IGF1), IGF1 (gene 3479)
Put plainly: LTEA_HepaRG_IGF1: Life Technologies and Expression Analysis (LTEA) Assay for Insulin Like Growth Factor 1 (IGF1) using HepaRG (AID 2283506). The method in brief: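 Endpoint: IGF1 mRNA change by qRT-PCR, housekeeping-normalized, fitted bidirectionally relative to 0.5% DMSO vehicle. Human HepaRG cells were treated 48 h in serum-free induction medium, eight half-log concentrations topping at 100 uM.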

Read-out in experiment [10]: Intercellular Adhesion Molecule 1 (ICAM1), ICAM1 (gene 3383)
The experiment is described as follows: LTEA_HepaRG_ICAM1: Life Technologies and Expression Analysis (LTEA) Assay for Intercellular Adhesion Molecule 1 (ICAM1) using HepaRG (AID 2283507). The method in brief: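 Using the human liver line HepaRG, compounds are tested in duplicate over 48 h at concentrations up to 100 uM. Expression is determined by TaqMan qRT-PCR, normalized to endogenous controls, and analysed relative to 0.5% DMSO vehicle.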

Read-out in experiment [11]: Insulin-like growth factor-binding protein 1 (IGFBP1), IGFBP1 (gene 3484)
Put plainly: LTEA_HepaRG_IGFBP1: Life Technologies and Expression Analysis (LTEA) Assay for Insulin-like growth factor-binding protein 1 (IGFBP1) using HepaRG (AID 2283508). The method in brief: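 HepaRG, 48 h, 8 conc. (max 100 uM, half-log), duplicates, 0.5% DMSO. Readout: TaqMan qRT-PCR, ACTB/GAPDH/POLR2A normalisation. Fit: bidirectional vs DMSO.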

Read-out in experiment [12]: Interleukin 6 Receptor (IL6R), IL6R (gene 3570)
The experiment is described as follows: LTEA_HepaRG_IL6R: Life Technologies and Expression Analysis (LTEA) Assay for Interleukin 6 Receptor (IL6R) using HepaRG (AID 2283510).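 For AC50: differentiated human HepaRG liver cells in serum-free induction medium.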 The method in brief: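 In this HepaRG screen, test chemicals act on cells for 48 h at up to 100 uM (eight half-log points, duplicate wells). IL6R expression is quantified by qRT-PCR after normalization to ACTB, GAPDH and POLR2A, with DMSO as baseline.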

Read-out in experiment [13]: Keratin 19 (KRT19), KRT19 (gene 3880)
Put plainly: LTEA_HepaRG_KRT19: Life Technologies and Expression Analysis (LTEA) Assay for Keratin 19 (KRT19) using HepaRG (AID 2283512). An outline of the steps:
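Readout is qRT-PCR of KRT19 mRNA, normalized to ACTB, GAPDH and POLR2A, from HepaRG cells treated 48 h with eight-point half-log dilutions topping at 100 uM. Activity in either direction is scored relative to 0.5% DMSO vehicle.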

Read-out in experiment [14]: JUN Transcription Factor, JUN (gene 3725)
Put plainly: LTEA_HepaRG_JUN: Life Technologies and Expression Analysis (LTEA) Assay for JUN Transcription Factor using HepaRG (AID 2283513). The method in brief:
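Gene-expression endpoint: JUN mRNA (qRT-PCR, normalized to three reference genes) in HepaRG cultures treated 48 h with chemicals, duplicate wells, 100 uM maximum with half-log dilutions; bidirectional fitting relative to 0.5% DMSO.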

Read-out in experiment [15]: Lipase C (LIPC), LIPC (gene 3990)
The experiment is described as follows: LTEA_HepaRG_LIPC: Life Technologies and Expression Analysis (LTEA) Assay for Lipase C (LIPC) using HepaRG (AID 2283514). An outline of the steps: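 LIPC expression was quantified by qRT-PCR against three housekeeping genes (ACTB, GAPDH, POLR2A). Differentiated human HepaRG cells received eight half-log doses (top 100 uM, 0.5% DMSO) in duplicate for 48 h; fitting bidirectional relative to DMSO.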

Read-out in experiment [16]: growth arrest and DNA damage 45 (GADD45G), GADD45G (gene 10912)
The experiment is described as follows: LTEA_HepaRG_GADD45G: Life Technologies and Expression Analysis (LTEA) Assay for growth arrest and DNA damage 45 (GADD45G) using HepaRG (AID 2283499). An outline of the steps:
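Concentration-response in HepaRG: 48 h dosing, 0.5% DMSO, highest level 100 uM. GADD45G expression by qRT-PCR, normalised to endogenous controls; bidirectional fit to DMSO.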

Read-out in experiment [17]: HGF (gene 3082)
The experiment is described as follows: LTEA_HepaRG_HGF: Life Technologies and Expression Analysis (LTEA) Assay for Hepatocyte Growth Facto (HGF) using HepaRG (AID 2283505). An outline of the steps:
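Using HepaRG monolayers kept in 0.5% DMSO, chemicals were tested in duplicate over eight half-log concentrations from 100 uM for 48 h. Endpoint: HGF mRNA change relative to DMSO, normalized to ACTB/GAPDH/POLR2A.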

Read-out in experiment [18]: Potassium channel subfamily K member 1 (KCNK1), KCNK1 (gene 3775)
The experiment is described as follows: LTEA_HepaRG_KCNK1: Life Technologies and Expression Analysis (LTEA) Assay for Potassium channel subfamily K member 1 (KCNK1) using HepaRG (AID 2283511). An outline of the steps:
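KCNK1 transcript measured by TaqMan qRT-PCR against three housekeeping genes, after HepaRG cells were treated 48 h with eight half-log concentrations (top 100 uM, 0.5% DMSO). Curves fitted bidirectionally relative to vehicle.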

Read-out in experiment [19]: Glutathione S-transferase M3 (GSTM3), GSTM3 (gene 2947)
The experiment is described as follows: LTEA_HepaRG_GSTM3: Life Technologies and Expression Analysis (LTEA) Assay for Glutathione S-transferase M3 (GSTM3) using HepaRG (AID 2283501). The method in brief: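 Expression of GSTM3 is determined by qRT-PCR in human liver HepaRG cells treated 48 h with an 8-point half-log range from 100 uM in 0.5% DMSO.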

Read-out in experiment [20]: Interleukin 6 (IL6), IL6 (gene 3569)
The experiment is described as follows: LTEA_HepaRG_IL6: Life Technologies and Expression Analysis (LTEA) Assay for Interleukin 6 (IL6) using HepaRG (AID 2283509). The method in brief:
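Transcript levels, normalized to three housekeeping genes, were quantified by qRT-PCR after 48 h chemical treatment of HepaRG cells. Eight-point half-log series from 100 uM in 0.5% DMSO, duplicates. Fitted both directions against DMSO baseline.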

A word on the AC50: it is the midpoint of the concentration-response curve, whichever way the signal moves.

Active and inactive are the calls of the source. Rule for the calls: active = hit-call score of the fitted dose curve at least 0.9, where 1 is the maximum; inactive = score below 0.9.

Chain of Hypoxia-inducible factor 1-alpha (Homo sapiens) (Q16665 whole entry, looked up): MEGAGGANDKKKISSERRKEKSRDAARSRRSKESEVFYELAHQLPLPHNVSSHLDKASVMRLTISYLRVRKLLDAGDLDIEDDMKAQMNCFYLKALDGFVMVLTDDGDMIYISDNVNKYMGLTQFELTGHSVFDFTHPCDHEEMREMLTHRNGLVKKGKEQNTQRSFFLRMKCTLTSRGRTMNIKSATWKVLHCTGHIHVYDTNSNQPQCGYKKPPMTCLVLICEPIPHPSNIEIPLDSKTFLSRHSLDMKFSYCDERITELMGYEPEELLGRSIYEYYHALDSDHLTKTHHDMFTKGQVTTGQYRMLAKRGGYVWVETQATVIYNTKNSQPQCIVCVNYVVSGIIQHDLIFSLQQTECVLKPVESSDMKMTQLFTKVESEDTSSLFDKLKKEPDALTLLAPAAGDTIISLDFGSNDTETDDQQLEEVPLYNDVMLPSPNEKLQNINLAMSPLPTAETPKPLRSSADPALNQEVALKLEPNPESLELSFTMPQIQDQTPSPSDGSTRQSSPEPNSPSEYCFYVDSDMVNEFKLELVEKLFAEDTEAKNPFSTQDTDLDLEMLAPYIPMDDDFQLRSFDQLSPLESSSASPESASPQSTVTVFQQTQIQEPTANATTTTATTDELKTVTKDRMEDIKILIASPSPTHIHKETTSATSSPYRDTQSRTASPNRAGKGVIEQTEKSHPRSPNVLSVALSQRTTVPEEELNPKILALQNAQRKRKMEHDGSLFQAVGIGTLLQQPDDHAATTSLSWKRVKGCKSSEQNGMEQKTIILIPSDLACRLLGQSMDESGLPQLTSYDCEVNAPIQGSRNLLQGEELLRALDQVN

In the case of `O=C1CCC(C2CCCCC2)CC1`, the result in experiment [1], in experiment [2], in experiment [3], in experiment [4], in [5] and in experiment [6] was inactive. Moreover, the molecule was classed as inactive in [7], in [8], in experiment [9], in experiment [10], in [11] and in experiment [12]. For the same molecule, the outcome in experiment [13], in experiment [14] and in experiment [15] was inactive.
Turning to `CC(=O)N1CCN(c2ccc(OC[C@H]3CO[C@](Cn4ccnc4)(c4ccc(Cl)cc4Cl)O3)cc2)CC1`, the AC50 is 12.9 µM (active) in [2]; 11.3 µM (active) in experiment [3]; 65.5 µM (active) in experiment [4]; 88.7 µM (active) in experiment [5]; 79.5 µM (active) in experiment [6]; 12.4 µM (active) in [8]. Besides, the AC50 is 12.4 µM (active) in experiment [9]; 26.6 µM (active) in experiment [10]; 15.1 µM (active) in [11]; 13.9 µM (active) in [12]; 12.2 µM (active) in [13]; 50 µM (active) in experiment [14]. Further, the half-maximal activity concentration (AC50) in experiment [15] is 18.3 µM (active). Further, the result in experiment [16] was inactive.
Consider `O=C(O)Cc1cc(I)c(Oc2ccc(O)c(I)c2)c(I)c1`, for which the half-maximal activity concentration (AC50) is 0.063 µM (active) in [1]; 56.8 µM (active) in [2]; 84.7 µM (active) in experiment [3]; 79 µM (active) in [5]; 79.7 µM (active) in experiment [6]; 77.1 µM (active) in [8]. Further, the half-maximal activity concentration (AC50) in [17] is 66.8 µM (active); in experiment [9], 93.7 µM (active); in [10], 64.4 µM (active); in [11], 71.1 µM (active); in [12], 42.7 µM (active); in [18], 64.3 µM (active). For the same molecule, the half-maximal activity concentration (AC50) is 0.631 µM (active) in [13], 80.7 µM (active) in experiment [14] and 88.5 µM (active) in [15]. The call in experiment [4] was inactive.
`Cc1oc2c(NC(=O)c3c(Cl)cccc3Cl)cccc2c1C(C)(C)O`: the half-maximal activity concentration (AC50) is 31.5 µM (active) in experiment [1]; 57.3 µM (active) in [2]; 38.2 µM (active) in experiment [3]; 68.7 µM (active) in [4]; 50 µM (active) in experiment [5]; 34.4 µM (active) in [19]. Besides, the AC50 in [6] is 79.6 µM (active); in [8] it was 52.8 µM (active); in [9] it was 28.6 µM (active); in experiment [10], 50 µM (active); in experiment [11] it was 37.8 µM (active); in experiment [20], 66.2 µM (active). For the same molecule, the AC50 was 23.8 µM (active) in experiment [12], 50 µM (active) in experiment [13] and 37.6 µM (active) in experiment [15]. Also, the call in experiment [7] and in experiment [14] was inactive.

(Values after PubChem BioAssay (EPA / NIEHS).)
